Screens as filed in PubChem.
USP10 inh: blocks human USP10 ubiquitin-rhodamine cleavage; Q14694; purified USP10, Ub-rhodamine fluorescence, 60 min; inhibition, % at 20 µM; 47,000 tested, 1.1% active
USP7 inh: inhibitors of human USP7 deubiquitinase. purified USP7, Ub-rhodamine cleavage fluorescence. inhibition, % at 20 µM. 47,000 tested, 0.3% active
Target sequence (Q93009 whole entry, looked up): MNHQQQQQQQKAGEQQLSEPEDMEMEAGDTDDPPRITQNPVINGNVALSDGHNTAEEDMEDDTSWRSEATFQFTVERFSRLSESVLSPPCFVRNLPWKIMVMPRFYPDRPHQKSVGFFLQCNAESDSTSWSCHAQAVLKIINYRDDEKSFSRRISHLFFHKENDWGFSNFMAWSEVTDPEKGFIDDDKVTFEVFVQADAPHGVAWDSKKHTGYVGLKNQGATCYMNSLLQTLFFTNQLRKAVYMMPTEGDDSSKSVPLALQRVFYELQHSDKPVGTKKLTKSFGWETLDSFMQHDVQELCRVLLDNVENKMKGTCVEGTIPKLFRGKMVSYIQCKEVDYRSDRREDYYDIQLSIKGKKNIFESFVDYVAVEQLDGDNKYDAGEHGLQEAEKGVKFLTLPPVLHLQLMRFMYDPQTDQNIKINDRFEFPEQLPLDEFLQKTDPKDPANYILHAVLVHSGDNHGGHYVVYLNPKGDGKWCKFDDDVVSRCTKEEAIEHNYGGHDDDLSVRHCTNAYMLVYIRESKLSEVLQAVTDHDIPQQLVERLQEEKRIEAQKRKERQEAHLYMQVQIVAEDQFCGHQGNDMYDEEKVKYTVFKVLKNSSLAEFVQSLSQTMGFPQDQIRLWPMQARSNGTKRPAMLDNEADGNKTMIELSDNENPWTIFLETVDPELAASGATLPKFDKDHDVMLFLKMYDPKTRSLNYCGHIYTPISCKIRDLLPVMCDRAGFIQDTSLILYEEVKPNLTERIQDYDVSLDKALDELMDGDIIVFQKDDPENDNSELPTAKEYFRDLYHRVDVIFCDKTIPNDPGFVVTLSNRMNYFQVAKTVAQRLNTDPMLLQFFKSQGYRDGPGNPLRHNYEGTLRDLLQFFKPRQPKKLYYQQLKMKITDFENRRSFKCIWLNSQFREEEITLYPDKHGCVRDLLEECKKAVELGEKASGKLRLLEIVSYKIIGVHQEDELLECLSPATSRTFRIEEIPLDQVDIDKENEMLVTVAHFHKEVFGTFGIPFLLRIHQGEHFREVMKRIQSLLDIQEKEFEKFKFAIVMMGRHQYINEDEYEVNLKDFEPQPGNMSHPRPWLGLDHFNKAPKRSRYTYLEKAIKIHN
USP8 block: blocks human USP8 ubiquitin-rhodamine cleavage; P40818; purified USP8, Ub-rhodamine cleavage fluorescence, 30 min; inhibition, % at 20 µM; 47,000 tested, 4.2% active; AID 1645853
UCHL1 inh: blocks human UCHL1 ubiquitin-rhodamine cleavage; AID 1645859; P09936; purified UCHL1, Ub-rhodamine cleavage fluorescence; 47,000 tested, 0.2% active; inhibition, % at 20 µM
* hit, by the source's call. A selection: hits, their analogues and other compounds. The true share with any hit is near 4.6%. No stated cut-off is given here; in the data, active means inhibition above about 30%; inactive means the rest.

SMILES | USP10 inh | USP7 inh | USP8 block | UCHL1 inh
COc1cc2c(c(OC)c1OC)-c1ccc(NCCc3cccc(F)c3)c(=O)cc1[C@@H](NC(C)=O)CC2 | -7 | -24 | -19 | -28
COc1ccc(OCc2nc(-c3ccc(N4CCCCCC4)nc3)no2)cc1 | -5 | 0 | 44* | -5
CC(C)=CCC/C(C)=C/COc1ccc(/C=C2\C(=O)N(O)[C@@H](C)C(=O)N2O)cc1 | 38* | -18 | 4 | 1
O=C(c1ccccn1)N1CCC2(CC1)COc1ccccc1S(=O)(=O)N(CC1CC1)C2 | -1 | 2 | -1 | 0
O=C(NCc1ccc(F)cc1)C1CCN(C(=O)c2cc(-c3cccnc3)n[nH]2)CC1 | 0 | 2 | -1 | -3
Cc1cc(=O)n2[nH]c(C(c3ccccc3)c3ccccc3)nc2n1 | 6 | 4 | 0 | 1
O=C(Nc1cccc(F)c1)N1CCC2(CC1)NC(=O)N(CCOc1ccccc1)C2=O | 2 | -10 | 20 | 6
COc1cc(C)cc2c1C(=O)c1c(cc(O)c(Cl)c1O)C2=O | 5 | 72* | -18 | 73*
Cc1nn(C)cc1C(C(=O)NC1CCCCC1)N(C(=O)CN1C(=O)c2ccccc2S1(=O)=O)c1ccc2c(c1)OCO2 (configuration not stated) | 40* | 19 | 16 | 12
O=C(O)CN1C[C@@H]2C[C@]2(c2ccccc2)C(=O)c2ncccc21 | -8 | -13 | 12 | -14
O=C(CN(Cc1ccccc1)S(=O)(=O)c1ccc(Cl)cc1)NCc1ccco1 | 10 | -1 | 11 | 3
COc1cc2c(=O)n(CCC(=O)NCc3ccco3)c(=O)n(CC(=O)Nc3c(C)cccc3C)c2cc1OC | -3 | 9 | 38* | 8
CCOC(=O)c1cnc(Nc2cc(OC)ccc2OC)c2ccccc12 | -10 | 0 | 12 | -1
Cc1sc2ncnc(OCC(=O)c3cc(F)ccc3F)c2c1C | 3 | 0 | 0 | -3
CC1CCCN(CCCNC(=O)c2ccc3c(c2)NC(=O)C2CCCN32)C1 (configuration not stated) | -5 | -64 | 30 | -54
O=C1CC(c2ccco2)Cc2nc(N3CCc4ccccc4C3)ncc21 (configuration not stated) | 6 | 0 | 3 | 5
Cc1ccc(-c2noc(-c3cn(Cc4ccc(N)cc4)cn3)n2)cc1 | 10 | 1 | -2 | -1
COc1ccccc1CNC(=O)CCCn1c(=O)c2ccccc2n(CC(=O)N2CCN(c3ccccc3)CC2)c1=O | 7 | 1 | 1 | 1
CC(C)(C)c1nn(-c2ccc(Cl)cc2)c2[nH]c(=O)c(CNCc3ccco3)cc12 | 7 | -63 | 66* | 5
N#Cc1cn2c(nc1-c1ccc(Cl)cc1)nc1ccccc12 | 53* | -9 | 71* | 3
COc1ccc(C(=O)NCCS(=O)(=O)N2CCN(c3ncccn3)CC2)cc1OC | -1 | 0 | 2 | -2
Cc1nn(-c2ccccc2)c2[nH]c(=O)c(CNCc3ccc4c(c3)OCO4)cc12 | 4 | 7 | 77* | 1
Cc1ccc(C(O)Cn2cc(C(=O)Nc3cccc(C)c3)nn2)cc1 (configuration not stated) | 5 | 7 | 7 | 2
Cc1cc([N+](=O)[O-])nn1CCCC(=O)Nc1ccc2c(c1)OCO2 | 7 | 2 | 45* | 7
Cc1cc(C)nc(C2CCN(C(=O)c3noc4c3CCCC4)C2)n1 (configuration not stated) | -3 | 2 | 5 | 0
SMILES | USP10 inh | USP7 inh | USP8 block | UCHL1 inh
O=C(Cn1cnc(-c2noc(-c3ccc(F)cc3)n2)c1)NC1CCCCC1 | 11 | 6 | 52* | 3
COc1ccc(CCNC(=O)C23CC4CC(CC(C4)C2)C3)cc1OC | 3 | 1 | 9 | 0
CCn1c(=O)[nH]c2c(C(=O)N3CCCC(C)C3)snc2c1=O (configuration not stated) | 0 | 0 | 1 | -1
O[C@H]1[C@H](NCc2ccccc2)[C@@H](c2ccncc2)C[C@H]1O | -2 | -7 | -31 | -5
CCc1nnc(-c2nnc(NCCOc3ccccc3OC)c3ccccc23)o1 | 13 | 7 | 66* | 1
C/C=C/c1cc(OC)c2c(c1)C(C)C(c1ccc(O)c(OC)c1)O2 (configuration not stated) | -2 | 0 | -6 | 4
O=C(CCc1nnc2n(Cc3ccccc3Cl)c(=O)c3ccccc3n12)NCc1ccccc1 | 15 | 7 | 47* | 0
COc1ccc(Nc2nnc(Cc3ccccc3)c(=O)[nH]2)cc1 | 11 | 8 | 25 | 1
COc1ccc(NC(=O)Cn2cc(C(=O)c3ccc(Cl)cc3)c(=O)c3cc(F)ccc32)cc1 | 53* | 25 | 16 | 6
COc1cc2c(cc1OC)-c1cc(-c3cc(OC)c(OC)c(OC)c3)cn1CC2 | -3 | 4 | 36* | 0
N#Cc1cccc(NC(=O)Nc2cccn(Cc3ccc(F)cc3)c2=O)c1 | 20 | -1 | 91* | 8
Cc1nc(NCc2ccccn2)c2cc(-c3ccccc3)sc2n1 | -1 | 3 | 30* | 0
COc1ccccc1CNC(=O)c1[nH]nc2c1CCc1ccccc1-2 | -1 | 9 | -5 | 5
Clc1ccc(C2=Nc3cc(Cl)ccc3OC2)cc1 | -5 | -6 | 56* | -3
O=C(CS(=O)(=O)c1cn(CC(=O)N2CCOCC2)c2ccccc12)Nc1ccccc1 | 0 | 5 | 9 | -1
CCNC(=O)N1CCc2c(cccc2-n2nnc(C(=O)N(C)Cc3ccco3)c2C)C1 | -8 | -7 | 37* | -2
O=C(NCCc1nc2ccccc2n1CCOc1ccccc1Cl)C1CCCCC1 | 38* | 22 | 83* | 2
Cc1ccc(S(=O)(=O)Nc2ccc(S(=O)(=O)Nc3ccc(F)cc3)cc2)cc1 | 8 | 3 | 11 | 7
CCCNC(=O)[C@H](Cc1ccccc1)NC(=O)N1CCn2c1nc1ccccc12 | 2 | -12 | -3 | -1
O=C(Cn1cc(S(=O)(=O)Cc2ccccc2)c2ccccc21)NCCC1=CCCCC1 | 12 | 4 | -6 | 2
COc1ccc(OCc2nc(-c3cc(C)nc4ccccc34)no2)cc1 | -6 | 5 | 2 | 8
Cc1ccc(NCc2cc3c(C(C)(C)C)nn(-c4ccc(Cl)cc4)c3[nH]c2=O)cc1C | 9 | 4 | 88* | -1
O=C(Nc1cc(F)c2nc(N3CCOCC3)ccc2c1)C1CCC1 | 0 | -4 | 78* | 3
O=S1(=O)CCN(CC2CCCO2)c2c(Oc3ccc(F)cc3)nc(F)c(Cl)c21 (configuration not stated) | 9 | -143 | 70* | 7
COc1ccc(-n2nnnc2-c2c[nH]c3c(F)cc(F)cc23)cc1 | 8 | 6 | 31* | 0
Cc1ccc(NC(=O)c2c(O)c3cnn(C)c3[nH]c2=O)cc1C | 1 | 4 | 85* | 2
